What all share (experiment): NCI-60 one-dose screen, 48 h (100 = growth as untreated, 0 = no growth, -100 = all killed)
Holding throughout (details): 10 µM unless noted

Assay [1] has as its system T-47D breast.
Assay [2] relates to BT-549 breast.
Assay [3] has as its system MDA-MB-435 melanoma.
The subject of assay [4] is SW-620 colon.
Assay [5] has as its system MCF7 breast.
In assay [6] the test system is HCT-116 colon.
In assay [7] the test system is HCC-2998 colon.
Assay [8] relates to KM12 colon.

This is part of a sample that, as a whole, favours compounds with a hit. Of some 83,000 tested, about 20% had one in any assay.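 Treatment: one concentration, 48 hours, 96-well format. Scoring: percent growth, with anything below 10 considered active.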 Values without a mark were called inactive. Calls of active or inactive are those of the source.

With `C#CC(=O)Nc1cccc(Nc2nc3c(c(NCc4ccccc4)n2)CCCC3)c1`, the growth in assay [1] is -38.7% (active); in assay [2], -70% (active); in assay [3], -70.6% (active); in assay [4], -46.7% (active); in assay [5] it was -39.7% (active); in assay [6] it was -78.8% (active). Moreover, the results for the growth in assay [7] and in assay [8] were -89.3% (active) and -53.4% (active), respectively.

As for `O=C(Nc1ccc2ncnc(Nc3ccc(Oc4cccc(F)c4)c(Cl)c3)c2c1)c1ccc(CNCCO)cc1`, the growth in assay [1] is 42.6%; in assay [2], 85.5%; in assay [3], -86.3% (active); in assay [4], -74% (active); in assay [5] it was -67.2% (active); in assay [6] it was -46.5% (active). Further, the growth in assay [7] is -8.44% (active); in assay [8] it was 12.9%.

For the compound `FC(F)(F)c1cccc(Oc2ccc(Nc3ncnc4ccc(OCCCN5CCOCC5)cc34)cc2Cl)c1`, the growth in assay [1] is 32.7%; in assay [2] it was 78.9%; in assay [3], 43.2%; in assay [4] it was 31.7%; in assay [5] it was 28.7%; in assay [6], 28%. Besides, the values for the growth in assay [7] and in assay [8] were 29.3% and 17.1%, respectively.

On to `NC(=O)c1cccc(-n2ccc3cc(NC(=O)Nc4cc(C(F)(F)F)cc(C(F)(F)F)c4)ccc32)n1`, for which the growth in assay [1] was 44.7%; in assay [2], 74.4%; in assay [3], 50.5%; in assay [4] it was 73.7%; in assay [5], 27.2%; in assay [6], 38%. Besides, the growth in assay [7] was 88.2%; in assay [8] it was 11.7%.

For the compound `CC1NC(=S)NC(=O)/C1=C/c1cc(=O)oc2c1ccc1ccccc12` (centres undefined), the growth is 93.4% in assay [1]; 87.7% in assay [2]; 105% in assay [3]; 95.5% in assay [4]; 89.9% in assay [5]; 91.8% in assay [6]. The results for the growth in assay [7] and in assay [8] were 105% and 99.6%, respectively.

Consider `CC1(C)CCCN1CCCN1c2ccccc2Sc2ccc(Cl)cc21`, for which the growth in assay [1] was 68.5%; in assay [2] it was 56.3%; in assay [3], 51.5%; in assay [4] it was 79.9%; in assay [5] it was 45.3%; in assay [6], 33.3%. Also, the values for the growth in assay [7] and in assay [8] were 56.7% and 56.1%, respectively.

On to `CCC(C)C(N)C(=O)NNc1n[nH]c(=S)n1N` (centres undefined), for which the growth in assay [1] is 104%; in assay [2], 104%; in assay [3] it was 103%; in assay [4], 96.9%; in assay [5], 96.9%; in assay [6] it was 108%. For the same compound, the growth is 106% in assay [7] and 104% in assay [8].

As to `Cc1cccc(Oc2ccc(Nc3ncnc4ccc(NC(=O)CN(C)C)cc34)cc2Cl)c1`, the growth in assay [1] is 39.4%; in assay [2], 72.9%; in assay [3], 34.5%; in assay [4], 12.6%; in assay [5], 22.7%; in assay [6], 21.4%. The growth is 13.3% in assay [7] and 35.1% in assay [8].

As to `CC(C)(C)CC(C)(C)Nc1c(-c2ccc(C(F)(F)F)cc2)nc2cnccn12`, the growth is 74.4% in assay [1]; 76% in assay [2]; 98.8% in assay [3]; 102% in assay [4]; 66.5% in assay [5]; -5.73% (active) in assay [6]. The growth in assay [7] is 92.1%; in assay [8], 83.8%.

As for `CNC(=O)c1c(NC(=O)c2ccc(C(C)C)cc2)sc2c(CN(C)C)c(O)ccc12`, the growth is 80.6% in assay [1]; 87.9% in assay [2]; 89.8% in assay [3]; 17.2% in assay [4]; 68.6% in assay [5]; 46.1% in assay [6]. Besides, the growth in assay [7] was 55.4%; in assay [8] it was 66.2%.

`CCc1nc(C)cn1C(=O)OCc1nc2nc(Cl)nc(N3CCOCC3)c2[nH]1`: the growth in assay [1] is -47.9% (active); in assay [2] it was -18.8% (active); in assay [3] it was -73.6% (active); in assay [4], -47.9% (active); in assay [5], -22.4% (active); in assay [6], -71.5% (active). The growth in assay [7] is 26.5%; in assay [8], 20.8%.

In the case of `COc1ccc(Cn2nc(-c3ccccc3)c3c2CCc2cnoc2-3)cc1`, the growth was 43.4% in assay [1]; 82.1% in assay [2]; 28.4% in assay [3]; 83.2% in assay [4]; 72.6% in assay [5]; 65.4% in assay [6]. Further, the growth in assay [7] was 67.4%; in assay [8] it was 56.8%.

On to `O=C1CCCCCCCCC(O)C(O)CCCC(c2cccs2)O1` (centres undefined), for which the growth was 71.8% in assay [1]; 122% in assay [2]; 99.3% in assay [3]; 103% in assay [4]; 95.9% in assay [5]; 89.8% in assay [6]. In addition, the figures for the growth in assay [7] and in assay [8] were 118% and 100%, respectively.

On to `Cc1cc(NC(=O)c2cnc(N3CCN(CCOCCOCCOCCOCCC(=O)N[C@H](C(=O)N4C[C@H](O)C[C@H]4C(=O)N[C@@H](C)c4ccc(-c5scnc5C)cc4)C(C)(C)C)CC3)cn2)c2ncccc2c1`, for which the growth in assay [1] is 20.2%; in assay [2], -37.3% (active); in assay [3], -68.3% (active); in assay [4] it was -39.9% (active); in assay [5], 4.01% (active); in assay [6], -60.3% (active). Further, the growth in assay [7] is -80.6% (active); in assay [8] it was -64.6% (active).

On to `CC(C)Sc1nc(NN)c(C#N)c(-c2ccccc2)n1`, for which the growth in assay [1] is 90.4%; in assay [2] it was 79.3%; in assay [3], 103%; in assay [4] it was 94.9%; in assay [5] it was 90.9%; in assay [6], 87.9%. The growth in assay [8] was 101%.

`CC(C)(C)OC(=O)N1CCN(c2ccc(N)cc2)C(=O)C1`: the growth in assay [1] was 106%; in assay [2], 116%; in assay [3], 106%; in assay [4], 109%; in assay [5], 91.9%; in assay [6] it was 99.9%. The growth in assay [7] was 102%; in assay [8], 108%.

On to `CCOc1ccc(/C=N/Nc2cc(C)nc3ccc(Cl)cc23)cc1`, for which the growth in assay [1] was 60.3%; in assay [2], 80.6%; in assay [3] it was 40.9%; in assay [4] it was -72.8% (active); in assay [5], 1.28% (active); in assay [6], -75.3% (active). Besides, the growth in assay [7] was 27.5%; in assay [8], 33.3%.

As for `COc1ccc(Cn2nc3c(c2-c2cc(OC)c(OC)c(OC)c2)-c2oncc2CC3)cc1`, the growth in assay [1] was 79.3%; in assay [2] it was 88.9%; in assay [3] it was 0.861% (active); in assay [4] it was 86%; in assay [5], 69.9%; in assay [6], 81.4%. Besides, the growth in assay [7] is 77.5%; in assay [8] it was 70.9%.

`COc1ccc(C2=C(c3ccccc3)c3ccc(OC(C)=O)cc3OC2(C)C)cc1`: the growth in assay [1] was 83.9%; in assay [2], 140%; in assay [3] it was 80.5%; in assay [4], 82.1%; in assay [5], 93.9%; in assay [6] it was 88.9%. For the same compound, the growth was 86.5% in assay [7] and 52.7% in assay [8].

Take `Fc1ccc(C2CC(c3cccc(Nc4ccncc4)c3)=NN2c2ccc(Cl)cc2)cc1` (centres undefined): the growth in assay [1] was 80.9%; in assay [2], 105%; in assay [3], -6.55% (active); in assay [4], -74% (active); in assay [5] it was 6.6% (active); in assay [6] it was 101%. The growth is 16.7% in assay [7] and 19.5% in assay [8].

For `COc1ccc2nc(N=Nc3c(O)ccc4ccccc34)sc2c1`, the growth is 27.3% in assay [1]; 53.3% in assay [2]; 45.1% in assay [3]; 35.8% in assay [4]; 13.9% in assay [5]; 26.6% in assay [6]. In addition, the figures for the growth in assay [7] and in assay [8] were 45.9% and 32.3%, respectively.

As for `O=C(N=Nc1c(O)[nH]c2ccc(F)cc12)c1cc2ccccc2[nH]1`, the growth in assay [1] was 88.2%; in assay [2] it was 90.2%; in assay [3] it was 99.6%; in assay [4], 105%; in assay [5] it was 90.1%; in assay [6] it was 93.5%. In addition, the growth was 100% in assay [7] and 102% in assay [8].

With `CCc1c(Nc2ccc(C)cc2)nc(N)[nH]c1=O`, the growth in assay [1] is 96.4%; in assay [2], 101%; in assay [3], 106%; in assay [4], 109%; in assay [5], 93.7%; in assay [6] it was 98.6%. Further, the growth in assay [8] was 102%.

Turning to `C=C(C)[C@@H]1CC[C@]2(C(=O)N3CCN(C)CC3)CC[C@]3(C)[C@H](CC[C@@H]4[C@@]5(C)CCC(=O)C(C)(C)[C@@H]5CC[C@]43C)[C@@H]12`, the growth in assay [1] is 65.3%; in assay [2], 96.8%; in assay [3], 92%; in assay [4], 73.5%; in assay [5] it was 59.2%; in assay [6], 31.2%. Also, the growth in assay [7] was 82.1%; in assay [8] it was 80.6%.

In the case of `CCCCCCCCCCCCCCCC(=O)OC[C@@]1(O)C[C@@]23CC[C@@H]4C(C)(C)CCC[C@@]4(C)[C@@H]2CC[C@H]1C3`, the growth in assay [1] was 83.5%; in assay [2], 86.7%; in assay [3] it was 107%; in assay [4] it was 108%; in assay [5] it was 60.5%; in assay [6], -79.1% (active). Besides, the growth in assay [7] was 118%; in assay [8], 111%.

Take `COc1ccc(C(=O)c2cc3c(N)c(C(=O)Nc4ccc(Br)cc4)sc3nc2C)cc1`: the growth in assay [1] was 70.6%; in assay [2], 78.2%; in assay [3], 63.6%; in assay [4] it was 79.1%; in assay [5], 71%; in assay [6] it was 58.2%. The growth in assay [8] was 72%.

For the compound `CCCCCCN(C)Cc1ccc(OCCOc2ccc(CN(C)CCCCCC)cc2)cc1`, the growth is -13.7% (active) in assay [1]; 26.2% in assay [2]; -17.4% (active) in assay [3]; -70.2% (active) in assay [4]; -76.3% (active) in assay [5]; -96.1% (active) in assay [6]. Besides, the figures for the growth in assay [7] and in assay [8] were -87.5% (active) and -19.3% (active), respectively.

Take `COc1cccc(/C=C2\COc3ccc(-c4ccccc4)cc3C2=O)c1`: the growth in assay [1] is -6.21% (active); in assay [2], 13.1%; in assay [3], -25.8% (active); in assay [4] it was -55.6% (active); in assay [5], -3.38% (active); in assay [6] it was -23.8% (active). Also, the growth is 19.4% in assay [7] and -37.3% (active) in assay [8].

As for `O=C(NNc1nc(Cl)nc(N2CCN(C(c3ccccc3)c3ccccc3)CC2)n1)c1ccccc1`, the growth is 54.8% in assay [1]; 7.6% (active) in assay [2]; 58.7% in assay [3]; -40.7% (active) in assay [4]; 82.5% in assay [5]; -23.9% (active) in assay [6]. The figures for the growth in assay [7] and in assay [8] were -24.5% (active) and 76.9%, respectively.

The values are drawn from PubChem BioAssay (NCI).
